Positions count from the first letter of the chain named.
Assays:
Test in all cases: yeast three-hybrid, YBZ-1, SC-Leu-His + 0.5 mM 3-AT, 4 days
Settings in all cases: tags: N-Gal4 AD-HA kept; label: inside an RPR1-promoter hybrid RNA with tandem MS2 sites; ssRNA
[1] = biological target: PUM1 PUF domain R4-SNL (Homo sapiens, UniProt Q14671 828-1176, N971S;H972N;Q975L)
How it was run: (§1)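 Pumilio-1 PUF domain libraries, randomized (NNK) at the three base-contacting residues of each repeat, were co-expressed with matching RNA elements from a centromeric plasmid in strain YBZ-1 (LexA–MS2 coat fusion, HIS3 reporter). Transformants were plated on SC-Leu (input) and SC-Leu-His + 0.5 mM 3-AT (selection) for four days, and repeat regions were PCR-amplified and Illumina-sequenced. The interaction score is the log2 change in variant frequency from input to selection, with pseudocount 1 where absent.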

[2] = biological target: PUM1 PUF domain R8-VYK (Homo sapiens, UniProt Q14671 828-1176, N1122V;Q1126K)
How it was run: as §1

[3] = biological target: PUM1 PUF domain R4-EYM (Homo sapiens, UniProt Q14671 828-1176, N971E;H972Y;Q975M)
How it was run: as §1

[4] = biological target: PUM1 PUF domain R1-QVK (Homo sapiens, UniProt Q14671 828-1176, S863Q;R864V;Q867K)
How it was run: as §1

[5] = biological target: PUM1 PUF domain R5-KAS (Homo sapiens, UniProt Q14671 828-1176, C1007K;R1008A;Q1011S)
How it was run: as §1

[6] = biological target: PUM1 PUF domain R3-ARA (Homo sapiens, UniProt Q14671 828-1176, C935A;Q939A)
How it was run: as §1

[7] = biological target: T1, PUM1 PUF domain R6-CYV (Homo sapiens, UniProt Q14671 828-1176, N1043C;Q1047V)
T1 sequence: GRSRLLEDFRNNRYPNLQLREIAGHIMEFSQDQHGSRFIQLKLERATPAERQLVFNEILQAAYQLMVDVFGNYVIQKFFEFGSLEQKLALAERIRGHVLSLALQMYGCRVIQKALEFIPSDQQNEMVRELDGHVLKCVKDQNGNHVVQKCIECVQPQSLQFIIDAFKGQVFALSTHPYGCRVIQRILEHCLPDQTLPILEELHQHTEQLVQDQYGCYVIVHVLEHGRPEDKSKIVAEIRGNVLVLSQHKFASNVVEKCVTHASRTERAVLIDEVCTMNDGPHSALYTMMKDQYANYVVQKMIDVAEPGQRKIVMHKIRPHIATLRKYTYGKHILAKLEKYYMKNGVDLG
How it was run: as §1

[8] = biological target: T2, PUM1 PUF domain R6-GHS (Homo sapiens, UniProt Q14671 828-1176, N1043G;Y1044H;Q1047S)
T2 sequence: T1 sequence with C216G, Y217H, V220S
How it was run: as §1

Question: With “GGCUAGAACUAGUGGAUCCCCCGGCGCCCGGCGGCUCGAGCCCGGGUAAGUGUAUAUAGUCUGCAUGCCGCCGGGCGCCAUGCCUGCAGGUCGACUCUAGAAAACAUG” as the sequence, how does the binding signal [1] read?
Answer: 4.22 log2 enrichment (interaction score)

Question: How did the binding signal [2] turn out when “GGCUAGAACUAGUGGAUCCCCCGGCGCCCGGCGGCUCGAGCCCGGGUAAGCGUAAAUAGUCUGCAUGCCGCCGGGCGCCAUGCCUGCAGGUCGACUCUAGAAAACAUG” was run?
Answer: 4.78 log2 enrichment (interaction score)

Question: How did the binding signal [1] turn out when “GGCUAGAACUAGUGGAUCCCCCGGCGCCCGGCGGCUCGAGCCCGGGUAAGUGUACAUAGUCUGCAUGCCGCCGGGCGCCAUGCCUGCAGGUCGACUCUAGAAAACAUG” was run?
Answer: 1.34 log2 enrichment (interaction score)

Question: And the binding signal [3]?
Answer: 2.59 log2 enrichment (interaction score)

Question: How did the binding signal [4] turn out when “GGCUAGAACUAGUGGAUCCCCCGGCGCCCGGCGGCUCGAGCCCGGGUAAGUGUAAAUCGUCUGCAUGCCGCCGGGCGCCAUGCCUGCAGGUCGACUCUAGAAAACAUG” was run?
Answer: 2.91 log2 enrichment (interaction score)

Question: Which binding signal [5] does the source give for “GGCUAGAACUAGUGGAUCCCCCGGCGCCCGGCGGCUCGAGCCCGGGUAAGUGUCAAUAGUCUGCAUGCCGCCGGGCGCCAUGCCUGCAGGUCGACUCUAGAAAACAUG” here?
Answer: 3.47 log2 enrichment (interaction score)

Question: “GGCUAGAACUAGUGGAUCCCCCGGCGCCCGGCGGCUCGAGCCCGGGUAAGUGUAAUUAGUCUGCAUGCCGCCGGGCGCCAUGCCUGCAGGUCGACUCUAGAAAACAUG” was tested. Which binding signal [6] did it give?
Answer: 0.92 log2 enrichment (interaction score)

Question: Which binding signal [7] does the source give for “GGCUAGAACUAGUGGAUCCCCCGGCGCCCGGCGGCUCGAGCCCGGGUAAGUGAAAAUAGUCUGCAUGCCGCCGGGCGCCAUGCCUGCAGGUCGACUCUAGAAAACAUG” here?
Answer: 3.61 log2 enrichment (interaction score)

Question: What about the binding signal [8] of the same sequence?
Answer: 2.5 log2 enrichment (interaction score)

Question: With “GGCUAGAACUAGUGGAUCCCCCGGCGCCCGGCGGCUCGAGCCCGGGUAAGUGUUAAUAGUCUGCAUGCCGCCGGGCGCCAUGCCUGCAGGUCGACUCUAGAAAACAUG” as the sequence, how does the binding signal [5] read?
Answer: 5.33 log2 enrichment (interaction score)

Reference: PMC8384837, “Expanding the binding specificity for RNA recognition by a PUF domain”
